Where “and” joins values, the source holds several entries; their conditions need not be identical. Equal entries are not always repeated. Inconclusive results are not listed. Where a call stands in place of a potency, no number is given. Some compounds were tested as several samples or in several runs, with calls that do not always agree. Calls of active or inactive are those of the source. Unless noted, the call rests on the fitted dose curve; in most records, active means well fitted curve in the direction sought with a large enough effect; inconclusive means small, poorly fitted or top-dose-only effect, or another doubt; inactive means no such curve, though single readings can be large; an effect the other way counts as inactive or inconclusive.
How the values were obtained:
[1] = Cell Viability - LYMP2-001 (AID 921); further: nearly all actives have a fitted effect of over 70% in size
Method in brief: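 Cellular ATP loss read by luciferase luminescence after 24 h compound exposure at 37 C in complete medium. LYMP2-001 lymphoblastoid cells, 2500/well; qHTS concentration-response data fitted with Hill equation for AC50.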

[2] = Cell Viability - LYMP2-013 (AID 970); further: nearly all actives have a fitted effect of over 55% in size
Method in brief: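 In complete culture medium, human lymphoblastoid cells were dosed for 24 hr at 37 C, with tetraoctylammonium bromide (6.4pM to 92 uM) as positive control. Viability reflects luciferase-based ATP signal; AC50 derived from concentration-response curves.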

[3] = Cell Viability - LYMP2-002 (AID 977); further: potency means the concentration at half of the fitted maximal effect
Method in brief: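 Human lymphoblastoid cells, 2500/well, complete medium; 5 h 37 C settle; compound 24 h 37 C; CellTiter-Glo, 30 min RT; luminescence. Decrease in ATP = cytotoxicity; AC50 via Hill equation.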

[4] = target: Peroxisome proliferator-activated receptor gamma (Homo sapiens) (UniProt P37231); test: qHTS assay for small molecule agonists of peroxisome proliferator-activated receptor gamma signaling (AID 588536; active means well fitted curve in the direction sought with a large enough effect in the signal ratio, with a control signal flat, not every such curve was filed as active; the % refers to the signal ratio)
Method in brief: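 Cells were plated and held 6–6.5 h at 37 C, then compounds were added as a titration series. After a further 16 h, CCF4 dye was loaded for 2 h at room temperature and emission at 460/530 nm recorded.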

[5] = target: Peroxisome proliferator-activated receptor gamma (Homo sapiens) (UniProt P37231); test: qHTS assay for small molecule antagonists of peroxisome proliferator-activated receptor gamma signaling (AID 588537; active means well fitted inhibition curve with a large enough effect in the signal ratio, with a control signal flat, not every such curve was filed as active; the % refers to the signal ratio; further: potency means the concentration at half of the fitted maximal effect)
Method in brief: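 Read-out: CCF4 fluorescence (ex 405, em 460/530 nm) after 2 h at RT. Cells were HEK293 carrying a UAS-bla reporter and treated 16 h at 37 C with compound plus rosiglitazone (50 nM final). Normalized to rosiglitazone and DMSO.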

[6] = qHTS assay to identify small molecules that stimulate interleukin-8 (IL-8) secretion (AID 651758; active means well fitted activation curve with a large enough effect in the signal ratio; the % refers to the signal ratio; further: potency means the concentration at half of the fitted maximal effect)
Method in brief: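 Compounds are added to THP-1 cells (2000 per well) and left 16 hrs at 37 C. A labeled anti-IL-8 antibody pair is then added, and IL-8 secretion is measured by time-resolved FRET after 1-3 hrs at room temperature.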

[7] = Cellular Toxicity (caspase-3) Renal Proximal Tubule (AID 667); conditions: renal proximal tubule cells; at 91.7 µM (top of the series), primary cells freshly taken from rat, solvent-only wells 0%, staurosporine 100% unless noted;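 further: cells exposed to compound for 16 hours at 37 °C before detection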
Method in brief: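 Caspase 3/7 activation measured by luminescent aminoluciferin release in primary rat proximal tubule cells after 16 hr compound exposure at 37 °C. AC50 from Hill-fitted concentration-response, scaled between DMSO and 10 uM staurosporine.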

[8] = qHTS assay for small molecule disruptors of the mitochondrial membrane potential - 1 hr assay (AID 651754; calls by dose curve; further: nearly all actives have a fitted effect of over 35% in size)
Method in brief: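 In this qHTS format, a 1 hr compound treatment of HepG2 cells precedes Mito-MPS staining, and membrane potential is judged from aggregate (red) against monomer (green) fluorescence intensity.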

[9] = qHTS assay for small molecule activators of the human pregnane X receptor (PXR) signaling pathway (AID 720659; call rule not given here)
[10] = Cell Viability - LYMP2-024 (AID 988);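 further: cells exposed to compound for 24 hr at 37 °C; nearly all actives have a fitted effect of over 60% in size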
Method in brief: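 Cells at 2500 per well received compound for 24 hr after a 5 hr settling period. Viability was scored by CellTiter-Glo luminescence, with AC50 from Hill fits.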

[11] = qHTS Assay for Modulators of Human Peripheral Myelin Protein 22 (PMP22) Expression/Activity (AID 1967; active means well fitted curve in the direction sought with a large enough effect in the signal ratio; the % refers to the signal ratio)
Method in brief: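 Readout is the corrected green/red luminescence ratio after 24 h compound exposure, normalised to untreated cells (0%). Engineered MSC80 mouse Schwann cells express green luciferase from the mouse Pmp22 promoter and red luciferase from EF-alpha as internal control.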

[12] = target: DNA dC->dU-editing enzyme APOBEC-3G (Homo sapiens) (UniProt Q9HC16); test: qHTS for inhibitors of Vif-A3G interactions: Validation (AID 588379)
Method in brief: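 Yellow fluorescence (Ex 488, Em 500-530) of Vif-coexpressing HeLa A3G-eYFP cells, scanned by Acumen cytometer, reports blocked A3G degradation. Cells plated at 700/well overnight at 37 deg C before compound addition, then a further overnight compound incubation at 37 deg C.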

[13] = system: CP203; test: qHTS profiling for inhibitors of Plasmodium falciparum proliferation (AID 504749); further: nearly all actives have a fitted effect of over 60% in size; further: potency means the concentration at half of the fitted maximal effect; conditions: P. falciparum in erythrocytes, SYBR Green DNA, 72 h; series mostly up to 28.7 µM
Method in brief: (§1)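 SYBR Green fluorescence (ex 485 nm, em 535 nm) reports parasite DNA after 72 h compound exposure of infected red cells at 0.3% parasitemia, 2.5% hematocrit; signal normalized to 0.29 uM artemisinin and vehicle wells.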

[14] = system: 7G8; test: as above; conditions: P. falciparum in erythrocytes, SYBR Green DNA, 72 h; series mostly up to 12.8 µM
Method in brief: as §1

[15] = target: Pyruvate kinase PKM (Homo sapiens) (UniProt P14618); test: qHTS Assay for Activators of Human Muscle Pyruvate Kinase (AID 954; active means well fitted curve in the direction sought with a large enough effect, not every such curve was filed as active)
Method in brief: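 Compound pinned into substrate mix (0.5 mM PEP, 0.1 mM ADP), then 0.1 nM PKM2 added; 1 h, RT. Stop/detection luciferase reagent added, luminescence read. Normalized to no-inhibition and no-enzyme or reference-inhibitor controls.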

[16] = target: Alpha-galactosidase (Coffea arabica) (UniProt Q42656); test: Counterscreen for Glucocerebrosidase Inhibitors: qHTS Assay for Coffee Bean alpha-Galactosidase at pH 4.5 (AID 957)
Method in brief: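 Quantitative HTS of compounds (0.7 nM to 77 uM) against coffee bean alpha-galactosidase at pH 4.5, measuring 4-methylumbelliferone fluorescence released from 80 uM substrate.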

[17] = target: Alpha-galactosidase A (Homo sapiens) (UniProt P06280); test: Counterscreen for Glucocerebrosidase Inhibitors: qHTS Assay for Human alpha-Galactosidase at pH 4.5 (AID 992)
Method in brief: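 Steps: enzyme (2 nM final), then compound across 0.7 nM to 77 uM, then 80 uM fluorogenic galactopyranoside substrate; incubate 20 min at room temperature; quench at pH 10; measure fluorescence at 365/440 nm.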

[18] = target: alpha-glucosidase (Oryza sativa, rice) (UniProt Q653V4); test: Counterscreen for Glucocerebrosidase Inhibitors: qHTS Assay for Rice alpha-Glucosidase at pH 5.0 (AID 997)
Method in brief: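 Endpoint fluorogenic assay at pH 5.0: compounds (0.7 nM to 77 uM) titrated against 4 nM rice enzyme and 400 uM 4-MU-alpha-glucoside for 20 min at room temperature; NaOH/glycine stop, read ex 365/em 440 nm, Hill-fitted AC50.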

[19] = target: Alpha-galactosidase (Coffea arabica) (UniProt Q42656); test: Counterscreen for Glucocerebrosidase Inhibitors: qHTS Assay for Coffee Bean alpha-Galactosidase at pH 5.9 (AID 998)
Method in brief: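 Enzyme 2 nM + cpd (0.7 nM–77 uM titration) + 4-MU-alpha-Gal 80 uM, pH 5.9 citrate/Tween-20, RT 20 min, NaOH/glycine stop pH 10, fluor 365/440. Normalized to no-enzyme and full-activity controls; Hill-fit AC50.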

Pyruvate kinase PKM (Homo sapiens), sequence (P14618 whole entry, looked up): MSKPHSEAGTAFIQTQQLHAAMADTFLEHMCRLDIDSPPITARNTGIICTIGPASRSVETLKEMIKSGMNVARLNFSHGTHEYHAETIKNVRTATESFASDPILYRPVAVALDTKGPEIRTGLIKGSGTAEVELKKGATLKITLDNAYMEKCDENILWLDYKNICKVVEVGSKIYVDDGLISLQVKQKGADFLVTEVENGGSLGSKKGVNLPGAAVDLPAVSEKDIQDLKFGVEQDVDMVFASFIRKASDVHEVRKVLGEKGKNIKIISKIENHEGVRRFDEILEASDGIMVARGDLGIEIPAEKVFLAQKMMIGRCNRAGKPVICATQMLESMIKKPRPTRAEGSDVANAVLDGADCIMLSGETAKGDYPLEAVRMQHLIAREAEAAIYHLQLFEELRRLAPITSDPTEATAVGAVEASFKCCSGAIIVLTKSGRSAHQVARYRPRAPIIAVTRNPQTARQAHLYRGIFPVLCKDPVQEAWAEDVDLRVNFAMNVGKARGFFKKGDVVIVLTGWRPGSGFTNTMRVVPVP
Alpha-galactosidase (Coffea arabica), sequence (Q42656 whole entry, looked up): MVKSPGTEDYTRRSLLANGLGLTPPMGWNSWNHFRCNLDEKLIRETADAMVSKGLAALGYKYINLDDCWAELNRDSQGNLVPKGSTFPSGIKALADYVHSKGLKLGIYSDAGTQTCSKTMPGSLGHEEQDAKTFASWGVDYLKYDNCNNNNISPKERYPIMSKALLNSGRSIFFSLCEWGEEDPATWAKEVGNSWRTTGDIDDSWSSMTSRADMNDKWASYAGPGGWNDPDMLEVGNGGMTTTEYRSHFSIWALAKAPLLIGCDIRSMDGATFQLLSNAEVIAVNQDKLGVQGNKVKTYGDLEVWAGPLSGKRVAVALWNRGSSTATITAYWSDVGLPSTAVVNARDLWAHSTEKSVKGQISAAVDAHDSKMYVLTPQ
Alpha-galactosidase A (Homo sapiens), sequence (P06280 whole entry, looked up): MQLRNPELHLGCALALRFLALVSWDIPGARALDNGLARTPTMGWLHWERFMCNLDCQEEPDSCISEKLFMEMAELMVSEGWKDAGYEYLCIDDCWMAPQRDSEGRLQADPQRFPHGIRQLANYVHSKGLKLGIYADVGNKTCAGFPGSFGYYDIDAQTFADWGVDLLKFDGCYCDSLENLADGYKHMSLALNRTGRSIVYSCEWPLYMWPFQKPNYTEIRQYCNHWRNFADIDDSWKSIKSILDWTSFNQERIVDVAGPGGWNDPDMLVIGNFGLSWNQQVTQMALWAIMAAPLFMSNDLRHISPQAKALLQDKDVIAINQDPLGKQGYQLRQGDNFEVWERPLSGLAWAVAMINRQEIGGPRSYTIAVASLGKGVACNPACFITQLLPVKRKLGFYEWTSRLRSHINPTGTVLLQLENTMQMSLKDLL
Peroxisome proliferator-activated receptor gamma (Homo sapiens), sequence (P37231 whole entry, looked up): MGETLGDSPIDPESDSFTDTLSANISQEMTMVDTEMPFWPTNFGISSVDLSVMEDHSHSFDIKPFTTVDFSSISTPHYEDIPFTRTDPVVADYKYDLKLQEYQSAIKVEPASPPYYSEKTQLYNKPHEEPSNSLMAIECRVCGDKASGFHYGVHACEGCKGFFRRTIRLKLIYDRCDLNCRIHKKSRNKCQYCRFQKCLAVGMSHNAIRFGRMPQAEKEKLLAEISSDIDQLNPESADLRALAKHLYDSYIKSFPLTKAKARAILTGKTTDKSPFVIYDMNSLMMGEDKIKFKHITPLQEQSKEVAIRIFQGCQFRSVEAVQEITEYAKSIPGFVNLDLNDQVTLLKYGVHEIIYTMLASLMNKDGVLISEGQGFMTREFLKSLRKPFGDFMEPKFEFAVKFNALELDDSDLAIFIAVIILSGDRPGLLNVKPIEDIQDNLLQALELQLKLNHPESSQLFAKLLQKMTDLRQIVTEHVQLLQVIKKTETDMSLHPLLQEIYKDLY
DNA dC->dU-editing enzyme APOBEC-3G (Homo sapiens), sequence (Q9HC16 whole entry, looked up): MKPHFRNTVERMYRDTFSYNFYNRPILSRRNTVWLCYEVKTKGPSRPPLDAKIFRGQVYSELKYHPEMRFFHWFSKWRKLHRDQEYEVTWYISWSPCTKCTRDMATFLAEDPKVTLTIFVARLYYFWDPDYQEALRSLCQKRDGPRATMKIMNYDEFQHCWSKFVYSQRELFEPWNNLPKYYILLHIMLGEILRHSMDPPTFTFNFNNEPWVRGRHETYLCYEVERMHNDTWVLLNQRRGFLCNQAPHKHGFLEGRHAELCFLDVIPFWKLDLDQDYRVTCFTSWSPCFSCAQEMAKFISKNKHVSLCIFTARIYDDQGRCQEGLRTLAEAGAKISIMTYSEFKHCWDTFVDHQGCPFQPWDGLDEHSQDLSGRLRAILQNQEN

Q: Which Potency [1] does the source give for `ClC(Cl)=C(c1ccc(Cl)cc1)c1ccc(Cl)cc1` here?
A: inactive

Q: And the Potency [2]?
A: inactive

Q: And the Potency [3]?
A: inactive

Q: And the outcome [4]?
A: inactive

Q: What about the Potency [5] of the same compound?
A: inactive

Q: And the Potency [6]?
A: inactive

Q: Which results are given for `COP(=S)(OC)Oc1ccc([N+](=O)[O-])cc1`?
A: caspase-3 activation [7]: -6.77% [at 91.7 µM] (inactive); Potency [1]: inactive; Potency [2]: inactive; Potency [3]: inactive; Potency [5]: inactive; Potency [8]: inactive; outcome [9]: inactive

Q: Which caspase-3 activation [7] does the source give for `ClC1=C(Cl)C2(Cl)C3C(Cl)C=CC3C1(Cl)C2(Cl)Cl` (centres undefined) here?
A: 2.29% (inactive)

Q: What about the Potency [10] of the same compound?
A: inactive

Q: What about the Potency [5] of the same compound?
A: inactive

Q: And the Potency [8]?
A: inactive

Q: What about the Potency [6] of the same compound?
A: 26.6 µM (active)

Q: And the outcome [9]?
A: inactive

Q: Which outcome [11] does the source give for `CN1CCC23CCCC[C@H]2C1Cc1ccc(O)cc13` (some centres undefined) here?
A: inactive

Q: With `COc1cc2c(cc1O)CC1c3c(cc(O)c(OC)c3-2)CCN1C` (centres undefined) as the compound, how does the outcome [12] read?
A: inactive

Q: Which caspase-3 activation [7] does the source give for `CCc1cccc(CC)c1N(COC)C(=O)CCl` here?
A: 1.3% (inactive)

Q: What about the outcome [4] of the same compound?
A: inactive

Q: What about the Potency [8] of the same compound?
A: inactive

Q: Which Potency [3] does the source give for `ClC1=C(Cl)C2(Cl)C3C4CC(C5OC45)C3C1(Cl)C2(Cl)Cl` (centres undefined) here?
A: 31.6 µM (active)

Q: And the outcome [4]?
A: inactive

Q: What about the Potency [13] of the same compound?
A: inactive

Q: With `C/C=C/c1ccc2c(c1)OCO2` as the compound, how does the caspase-3 activation [7] read?
A: -4.01% [at 91.7 µM] (inactive)

Q: What about the Potency [1] of the same compound?
A: inactive

Q: And the Potency [2]?
A: inactive

Q: What about the Potency [3] of the same compound?
A: inactive

Q: What about the Potency [10] of the same compound?
A: inactive

Q: What about the outcome [12] of the same compound?
A: inactive

Q: What about the outcome [4] of the same compound?
A: inactive

Q: And the outcome [9]?
A: inactive

Q: Which Potency [14] does the source give for `CCN(CC)C(=O)N[C@@H]1C[C@@H]2c3cccc4[nH]cc(c34)C[C@H]2N(C)C1` here?
A: 4.47 µM (active)

Q: With `CNC(=O)O/N=C/C(C)(C)SC` as the compound, how does the Potency [2] read?
A: inactive

Q: And the Potency [3]?
A: inactive

Q: And the Potency [5]?
A: inactive and 39.8 µM (active)

Q: What about the Potency [8] of the same compound?
A: inactive

Q: And the Potency [6]?
A: inactive

Q: With `C[C@]12CC[C@H](O)C[C@@H]1CC[C@H]1[C@H]2CC[C@]2(C)C(=O)CC[C@@H]12` as the compound, how does the outcome [15] read?
A: inactive

Q: And the outcome [16]?
A: inactive

Q: What about the outcome [17] of the same compound?
A: inactive

Q: What about the outcome [18] of the same compound?
A: inactive

Q: What about the outcome [19] of the same compound?
A: inactive

Q: For `CC(C)c1c(CN(C)[C@@H](C)Cc2ccccc2)n(C)n(-c2ccccc2)c1=O`, which Potency [13] is on record?
A: inactive

Q: Which results are given for `CN(C)C(=O)Oc1cc(OC(=O)N(C)C)cc([C@@H](O)CNC(C)(C)C)c1`?
A: Potency [14]: inactive; Potency [13]: inactive

Q: Which outcome [15] does the source give for `C[N+]1(C)[C@@H]2CC[C@H]1CC(OC(=O)[C@@H](CO)c1ccccc1)C2` (some centres undefined) here?
A: inactive

Q: What about the outcome [16] of the same compound?
A: inactive

Q: What about the outcome [17] of the same compound?
A: inactive

Q: What about the outcome [18] of the same compound?
A: inactive

Q: And the outcome [19]?
A: inactive

Q: And the Potency [14]?
A: inactive

Q: And the Potency [13]?
A: inactive

Q: What does the source list for `CC[C@@]1(c2ccc(N)cc2)CCC(=O)NC1=O`?
A: outcome [15]: inactive; outcome [16]: inactive; outcome [17]: inactive; outcome [18]: inactive; outcome [19]: inactive; Potency [14]: inactive; Potency [13]: inactive

Q: For `C[C@@]12CCC(=O)C=C1C=C[C@H]1[C@H]3CC[C@](O)(CCC(=O)O)[C@]3(C)CC[C@@H]12`, which Potency [13] is on record?
A: inactive

Q: Which Potency [14] does the source give for `C[C@H](N)[C@@H](O)c1ccccc1` here?
A: inactive

Q: What about the Potency [13] of the same compound?
A: inactive

Q: Which results are given for `COc1ccc2c(c1OC)C(=O)O[C@H]2[C@H]1c2cc3c(cc2CCN1C)OCO3`?
A: outcome [16]: inactive; outcome [17]: inactive; outcome [18]: inactive; outcome [19]: inactive

Q: What does the source list for `C[N+]1([O-])[C@@H]2CC(OC(=O)[C@@H](CO)c3ccccc3)C[C@@H]1[C@H]1O[C@H]12` (some centres undefined)?
A: Potency [14]: inactive; Potency [13]: inactive

Q: Which Potency [14] does the source give for `CC1=C2[C@@H]3OC(=O)[C@@H](C)[C@@H]3CC[C@]2(C)C=CC1=O` here?
A: inactive

Q: What about the Potency [13] of the same compound?
A: inactive

Q: For `COc1ccc(OC)c([C@H](O)[C@H](C)N)c1`, which outcome [15] is on record?
A: inactive

Q: And the outcome [16]?
A: inactive

Q: What about the outcome [17] of the same compound?
A: inactive

Q: What about the outcome [18] of the same compound?
A: inactive

Q: What about the outcome [19] of the same compound?
A: inactive

Reference: PubChem BioAssay (NCATS)
